From PubChem BioAssay
Activity calls are given as the source filed them.

What was measured:
[1] = optical density shifts of acrAB sulA E. coli – strain DRC41, OD650, 48 h, E. coli filamentation inducer project, primary screen (AID 1152); conditions: higher = more signal, called active from +8 up or from −8 down;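 further: E. coli MC1000 strain DRC41 lacking acrAB efflux pump and sulA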
[2] = probe aLefty1 binding on compound microarray – biochemical, small-molecule microarray, 635/667 nm fluorescence, primary screen (AID 1153); conditions: higher = more signal;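 further: score merges spot fluorescence with signal-to-noise ratio from the scanned slide images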
[3] = plasmodial surface anion channel blockers, osmotic lysis – cell-based, P. falciparum Indochina, OD700, 1 h, primary screen (AID 1154); conditions: P. falciparum Indochina infected RBC osmotic lysis, higher = more signal, called active from +8 up or from −8 down
[4] = plasmodial surface anion channel blockers, osmotic lysis – cell-based, P. falciparum Indochina, OD700, 2 h, primary screen (AID 1155);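 further: lysis reports solute entry through the parasite surface anion channel PSAC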; conditions: P. falciparum Indochina infected erythrocytes, higher = more signal, called active from +8 up or from −8 down
[5] = changes in parasitized red cell lysis, either direction – P. falciparum Indochina, OD700, 3 h, PSAC antagonist project, primary screen (AID 1156); conditions: P. falciparum-infected erythrocytes, osmotic lysis, higher = more signal, called active from +8 up or from −8 down
[6] = plasmodial surface anion channel blockers, osmotic lysis – cell-based, P. falciparum Indochina, OD700, 18 h, primary screen (AID 1157); conditions: P. falciparum Indochina infected erythrocytes, osmotic lysis OD700, 18 h; higher = more signal, called active from +8 up or from −8 down
[7] = S6 kinase pathway phospho-S6 level changes – cell-based, A549, cytoblot, luminescence, serum-stimulated, primary screen (AID 1158); conditions: 5 h, higher = more signal;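 further: serum-stimulated A549 lung adenocarcinoma cells; signal is phosphorylated S6 detected by cytoblot immunostaining with HRP secondary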
[8] = biological target: NADPH oxidase 2 (Homo sapiens) (UniProt P04839); test: compounds shifting NOX2 Amplex Red fluorescence – cell-based, HEK293-NOX2, PMA-stimulated, NOX inhibitor project, primary screen (AID 1159); conditions: 45 min, higher = more signal, called active from +8 up or from −8 down; further: test concentration not given here
[9] = biological target: NADPH oxidase 4 (Homo sapiens) (UniProt Q9NPH5); test: compounds shifting NOX4 Amplex Red fluorescence – cell-based, HEK293-NOX4, tetracycline-induced, NOX inhibitor project, primary screen (AID 1160); conditions: HEK293-NOX4, Amplex Red H2O2 fluorescence, 45 min; higher = more signal, called active from +8 up or from −8 down
[10] = biological target: NADPH oxidase 5 (Homo sapiens) (UniProt Q96PH1); test: compounds shifting NOX5 Amplex Red fluorescence – cell-based, HEK293-NOX5, NOX inhibitor project, primary screen (AID 1161); conditions: HEK293-NOX5, ionomycin, 45 min, higher = more signal
[11] = compound effects on lung adenocarcinoma cell viability – A549, calcein-AM fluorescence, 48 h, basal, profiling panel (AID 1162); conditions: higher = more signal; further: test concentration not given here
[12] = compound effects on differentiated 3T3-L1 adipocyte viability – cell-based, 3T3-L1 adipocytes, calcein-AM fluorescence, 48 h, basal, profiling panel (AID 1163); conditions: 3T3-L1 adipocytes viability, higher = more signal; further: test concentration not given here
[13] = compound effects on hepatocellular carcinoma cell viability – HepG2, calcein-AM fluorescence, 48 h, basal, profiling panel (AID 1164); conditions: higher = more signal; further: test concentration not given here
[14] = compound effects on multiple myeloma cell viability – MM1S, calcein-AM fluorescence, 48 h, basal, profiling panel (AID 1165); conditions: higher = more signal; further: test concentration not given here
[15] = calcein-AM signal in unstimulated myeloma cells – cell-based, calcein-AM fluorescence, 48 h, PK04 Diversity Set, profiling panel (AID 1166); conditions: RPMI8226 myeloma viability, higher = more signal;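 further: cells grown under basal conditions without added stimulus; test concentration not given here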
[16] = JC-1 mitochondrial signal, unstimulated HepG2 cells – cell-based, JC-1 fluorescence, 24 h, 100 nL compound, profiling panel (AID 1167); conditions: HepG2 mitochondrial potential, higher = more signal; further: test concentration not given here
[17] = JC-1 mitochondrial signal, unstimulated adipocytes – cell-based, JC-1 fluorescence, 3T3-L1 adipocytes, 24 h, 100 nL compound, profiling panel (AID 1168); conditions: JC-1 mitochondrial fluorescence, higher = more signal, called active from +8 up or from −8 down; further: test concentration not given here
[18] = JC-1 mitochondrial signal, unstimulated myeloma cells – cell-based, JC-1 fluorescence, RPMI8226, 24 h, 100 nL compound, profiling panel (AID 1169); conditions: JC-1 mitochondrial potential fluorescence, higher = more signal; further: test concentration not given here
[19] = JC-1 mitochondrial signal, unstimulated MM1S myeloma – cell-based, JC-1 fluorescence, 24 h, 100 nL compound, profiling panel (AID 1170); conditions: MM1S mitochondrial potential, higher = more signal; further: test concentration not given here
[20] = resazurin metabolic signal in A549 cells – cell-based, resazurin fluorescence, 24 h, PK04 Diversity Set, profiling panel (AID 1171); conditions: A549 viability, higher = more signal, called active from +8 up or from −8 down; further: test concentration not given here

Chain of NADPH oxidase 2 (Homo sapiens) (P04839 whole entry, looked up): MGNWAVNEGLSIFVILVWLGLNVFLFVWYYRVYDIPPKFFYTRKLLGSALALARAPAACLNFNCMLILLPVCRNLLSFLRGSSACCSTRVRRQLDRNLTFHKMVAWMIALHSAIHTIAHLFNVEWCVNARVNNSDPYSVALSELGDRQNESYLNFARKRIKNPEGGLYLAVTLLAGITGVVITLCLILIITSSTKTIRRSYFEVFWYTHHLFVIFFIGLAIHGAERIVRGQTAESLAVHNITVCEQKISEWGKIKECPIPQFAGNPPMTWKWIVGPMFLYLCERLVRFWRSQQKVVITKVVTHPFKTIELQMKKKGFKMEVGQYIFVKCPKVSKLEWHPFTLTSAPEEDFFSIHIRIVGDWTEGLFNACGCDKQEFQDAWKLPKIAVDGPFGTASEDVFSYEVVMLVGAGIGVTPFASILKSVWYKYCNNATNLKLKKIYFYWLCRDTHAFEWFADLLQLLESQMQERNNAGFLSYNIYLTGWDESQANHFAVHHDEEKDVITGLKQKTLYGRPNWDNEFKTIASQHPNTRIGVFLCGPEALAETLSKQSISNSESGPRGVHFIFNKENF
Chain of NADPH oxidase 5 (Homo sapiens) (Q96PH1 whole entry, looked up): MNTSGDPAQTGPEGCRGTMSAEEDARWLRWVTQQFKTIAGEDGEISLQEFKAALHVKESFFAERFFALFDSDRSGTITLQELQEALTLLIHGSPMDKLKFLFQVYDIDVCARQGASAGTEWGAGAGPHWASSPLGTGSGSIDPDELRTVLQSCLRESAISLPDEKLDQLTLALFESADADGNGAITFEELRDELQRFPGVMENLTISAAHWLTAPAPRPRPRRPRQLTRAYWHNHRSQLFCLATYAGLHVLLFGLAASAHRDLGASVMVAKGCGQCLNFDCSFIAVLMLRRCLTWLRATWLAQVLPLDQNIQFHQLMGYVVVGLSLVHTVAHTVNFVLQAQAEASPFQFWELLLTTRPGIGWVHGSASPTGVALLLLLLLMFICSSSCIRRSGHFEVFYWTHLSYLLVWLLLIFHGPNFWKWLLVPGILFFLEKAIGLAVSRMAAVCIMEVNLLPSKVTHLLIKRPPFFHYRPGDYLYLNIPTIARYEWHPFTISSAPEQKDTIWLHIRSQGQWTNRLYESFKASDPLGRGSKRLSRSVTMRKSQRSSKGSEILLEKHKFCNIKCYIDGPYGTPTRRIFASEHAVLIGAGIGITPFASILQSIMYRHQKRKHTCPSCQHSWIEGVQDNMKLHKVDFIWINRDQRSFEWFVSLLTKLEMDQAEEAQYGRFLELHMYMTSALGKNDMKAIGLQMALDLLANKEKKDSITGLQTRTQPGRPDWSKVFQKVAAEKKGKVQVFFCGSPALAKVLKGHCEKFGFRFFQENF
Chain of NADPH oxidase 4 (Homo sapiens) (Q9NPH5 whole entry, looked up): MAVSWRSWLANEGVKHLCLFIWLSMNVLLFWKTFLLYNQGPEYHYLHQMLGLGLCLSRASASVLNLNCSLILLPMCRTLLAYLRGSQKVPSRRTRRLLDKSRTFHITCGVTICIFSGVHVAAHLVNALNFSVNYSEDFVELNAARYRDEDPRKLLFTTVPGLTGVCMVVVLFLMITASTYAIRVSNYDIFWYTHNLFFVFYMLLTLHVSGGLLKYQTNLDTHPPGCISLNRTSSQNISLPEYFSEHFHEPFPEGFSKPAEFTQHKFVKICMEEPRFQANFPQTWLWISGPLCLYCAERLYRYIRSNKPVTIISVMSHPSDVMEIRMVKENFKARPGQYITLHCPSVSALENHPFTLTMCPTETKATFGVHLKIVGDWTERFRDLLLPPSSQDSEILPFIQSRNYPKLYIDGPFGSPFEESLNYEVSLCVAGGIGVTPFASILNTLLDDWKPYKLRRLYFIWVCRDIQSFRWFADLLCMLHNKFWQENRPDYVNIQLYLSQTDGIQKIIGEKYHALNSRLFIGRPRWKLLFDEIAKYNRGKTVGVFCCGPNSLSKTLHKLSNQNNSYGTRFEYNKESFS

SMILES: CC[C@@H](c1ccccc1)n1c(=O)n2n(c1=O)[C@H]1[C@H](O)[C@@H]3O[C@@H]3C(=NOCC(C)C)[C@H]1CC2
- z-score [1]: -1.11 (inactive)
- composite z-score [2]: -0.0508
- z-score [3]: -0.0462 (inactive)
- z-score [4]: -0.155 (inactive)
- z-score [5]: 0.282 (inactive)
- z-score [6]: -0.0656 (inactive)
- z-score [7]: 0.123
- z-score [8]: 1.72 (inactive)
- z-score [9]: 0.386 (inactive)
- z-score [10]: 0.371
- z-score [11]: -0.342
- z-score [12]: 0.245
- z-score [13]: -0.389
- z-score [14]: -0.288
- z-score [15]: 0.44
- z-score [16]: -1.16
- z-score [17]: -1.67 (inactive)
- z-score [18]: -0.0693
- z-score [19]: 0.448
- z-score [20]: 0.276 (inactive)

SMILES: CC(C)CN1CCc2nc(-c3ccccc3)c3c(c2CC1)CO[C@@H](C)C3
- z-score [1]: 0.0991 (inactive)
- composite z-score [2]: 0.0981
- z-score [3]: 0.82 (inactive)
- z-score [4]: 0.576 (inactive)
- z-score [5]: 0.923 (inactive)
- z-score [6]: -0.142 (inactive)
- z-score [7]: -0.528
- z-score [8]: 1.47 (inactive)
- z-score [9]: -0.0482 (inactive)
- z-score [10]: -0.334
- z-score [11]: 0.277
- z-score [12]: 0.493
- z-score [13]: -0.0216
- z-score [14]: -2.48
- z-score [15]: -1.32
- z-score [16]: 0.93
- z-score [17]: 0.163 (inactive)
- z-score [18]: 0.0637
- z-score [19]: 0.75
- z-score [20]: 0.569 (inactive)

SMILES: CO[C@H]([C@@H](C)[C@H](OC)c1ccccc1)[C@H](C)[C@@H](OC)[C@H](C)C(C)=O
- z-score [1]: -0.558 (inactive)
- composite z-score [2]: -0.288
- z-score [3]: 0.815 (inactive)
- z-score [4]: 0.196 (inactive)
- z-score [5]: -0.181 (inactive)
- z-score [6]: 0.269 (inactive)
- z-score [7]: -0.2
- z-score [8]: -0.0369 (inactive)
- z-score [9]: 0.0305 (inactive)
- z-score [10]: 0.447
- z-score [11]: 1.29
- z-score [12]: -0.305
- z-score [13]: 0.278
- z-score [14]: 0.48
- z-score [15]: -0.345
- z-score [16]: 0.0892
- z-score [17]: 1.16 (inactive)
- z-score [18]: -0.141
- z-score [19]: 0.692
- z-score [20]: -0.0733 (inactive)

SMILES: CCN1C(=O)[C@H]2[C@H]3[C@H](O)[C@H](O)CC(=NO[C@@H]4O[C@H](CO)[C@@H](O)[C@H](O)[C@H]4O)[C@@H]3CC[C@H]2C1=O
- z-score [1]: 0.0871 (inactive)
- composite z-score [2]: -0.183
- z-score [3]: 0.568 (inactive)
- z-score [4]: 0.283 (inactive)
- z-score [5]: -0.846 (inactive)
- z-score [6]: -0.0143 (inactive)
- z-score [7]: 0.345
- z-score [8]: 0.0968 (inactive)
- z-score [9]: 0.303 (inactive)
- z-score [10]: -0.0261
- z-score [11]: 1.05
- z-score [12]: 0.462
- z-score [13]: 0.484
- z-score [14]: -0.944
- z-score [15]: 0.0072
- z-score [16]: -0.608
- z-score [17]: 0.725 (inactive)
- z-score [18]: 0.14
- z-score [19]: -0.385
- z-score [20]: -0.859 (inactive)

SMILES: C[C@@H](c1ccccc1)N1C(=O)[C@H]2[C@H]3[C@H](O)[C@H](O)CC(=NOC[C@@H](O)COCc4ccco4)[C@@H]3CC[C@H]2C1=O
- z-score [1]: -0.224 (inactive)
- composite z-score [2]: -0.147
- z-score [3]: 0.169 (inactive)
- z-score [4]: 0.32 (inactive)
- z-score [5]: -0.478 (inactive)
- z-score [6]: -0.138 (inactive)
- z-score [7]: 0.403
- z-score [8]: 0.215 (inactive)
- z-score [9]: -1.51 (inactive)
- z-score [10]: -0.681
- z-score [11]: 0.0517
- z-score [12]: -0.837
- z-score [13]: -0.78
- z-score [14]: 0.0485
- z-score [15]: -0.873
- z-score [16]: -0.794
- z-score [17]: -0.519 (inactive)
- z-score [18]: -0.287
- z-score [19]: -0.542
- z-score [20]: -0.428 (inactive)

SMILES: COC(=O)CC=C[C@@H](C)[C@H](OC)c1ccccc1Br
- z-score [1]: -0.119 (inactive)
- composite z-score [2]: -0.245
- z-score [3]: 0.727 (inactive)
- z-score [4]: 0.716 (inactive)
- z-score [5]: 0.216 (inactive)
- z-score [6]: 0.367 (inactive)
- z-score [7]: -0.0689
- z-score [8]: -0.524 (inactive)
- z-score [9]: 0.055 (inactive)
- z-score [10]: -0.297
- z-score [11]: 0.408
- z-score [12]: -0.662
- z-score [13]: 0.99
- z-score [14]: -0.154
- z-score [15]: -1.15
- z-score [16]: 0.845
- z-score [17]: -0.288 (inactive)
- z-score [18]: 0.0131
- z-score [19]: -0.515
- z-score [20]: -0.0428 (inactive)

SMILES: COC(=O)[C@H](C)NC(=O)[C@@H](C)CO
- z-score [1]: -0.534 (inactive)
- composite z-score [2]: 0.138
- z-score [3]: 0.295 (inactive)
- z-score [4]: 0.451 (inactive)
- z-score [5]: 0.372 (inactive)
- z-score [6]: 0.665 (inactive)
- z-score [7]: 0.656
- z-score [8]: -0.371 (inactive)
- z-score [9]: -0.71 (inactive)
- z-score [10]: 0.468
- z-score [11]: -0.562
- z-score [12]: 0.945
- z-score [13]: -0.524
- z-score [14]: 0.363
- z-score [15]: -1.21
- z-score [16]: -0.355
- z-score [17]: -0.0968 (inactive)
- z-score [18]: -0.04
- z-score [19]: 0.384
- z-score [20]: -0.939 (inactive)

SMILES: COC(=O)CC=C[C@@H](C)[C@@H](C=NO[C@H](C)c1cn([C@@H]2COC[C@H]2O)nn1)OC
- z-score [1]: 0.319 (inactive)
- composite z-score [2]: -0.0003
- z-score [3]: 0.813 (inactive)
- z-score [4]: 0.499 (inactive)
- z-score [5]: 0.5 (inactive)
- z-score [6]: 0.415 (inactive)
- z-score [7]: 0.502
- z-score [8]: -0.0191 (inactive)
- z-score [9]: 0.488 (inactive)
- z-score [10]: -0.0693
- z-score [11]: 0.947
- z-score [12]: -0.0678
- z-score [13]: 0.185
- z-score [14]: 0.415
- z-score [15]: -0.507
- z-score [16]: 1.2
- z-score [17]: -0.39 (inactive)
- z-score [18]: 0.146
- z-score [19]: -0.469
- z-score [20]: -0.567 (inactive)

SMILES: O=C(NN=C1C[C@@H](O)[C@@H](O)[C@@H]2[C@@H]3C(=O)N(c4cccc(Oc5ccccc5)c4)C(=O)[C@@H]3CC[C@H]12)OCc1ccccc1
- z-score [1]: -0.155 (inactive)
- composite z-score [2]: 0.0406
- z-score [3]: 2.26 (inactive)
- z-score [4]: 1.1 (inactive)
- z-score [5]: 2.32 (inactive)
- z-score [6]: 0.527 (inactive)
- z-score [7]: -0.738
- z-score [8]: 1.25 (inactive)
- z-score [9]: 0.056 (inactive)
- z-score [10]: 0.825
- z-score [11]: -0.207
- z-score [12]: -0.205
- z-score [13]: -0.943
- z-score [14]: 0.693
- z-score [15]: -0.363
- z-score [16]: 0.559
- z-score [17]: -1.15 (inactive)
- z-score [18]: 0.0901
- z-score [19]: -0.0387
- z-score [20]: -0.103 (inactive)
